# Source: article PMC7862700, “An all-to-all approach to the identification of sequence-specific readers for epigenetic DNA modifications on cytosine”
# What was measured:
# Test in all cases: DAPPL (digital affinity profiling via proximity ligation, sequencing); 10 mM Tris-HCl pH 7.5, 50 mM NaCl, 1 mM DTT, 4% glycerol, room temperature, 30 min; GST-TFs on glutathione beads, 16-mer random dsDNA library, 0.1% formaldehyde crosslink after washing; high values mean tight binding
# FLI1 = molecular target: T1, FLI1 (Homo sapiens, UniProt Q01543 1-452); details: protein: recombinant; tags: N-terminal GST; dsDNA, one strand shown
# T1 sequence: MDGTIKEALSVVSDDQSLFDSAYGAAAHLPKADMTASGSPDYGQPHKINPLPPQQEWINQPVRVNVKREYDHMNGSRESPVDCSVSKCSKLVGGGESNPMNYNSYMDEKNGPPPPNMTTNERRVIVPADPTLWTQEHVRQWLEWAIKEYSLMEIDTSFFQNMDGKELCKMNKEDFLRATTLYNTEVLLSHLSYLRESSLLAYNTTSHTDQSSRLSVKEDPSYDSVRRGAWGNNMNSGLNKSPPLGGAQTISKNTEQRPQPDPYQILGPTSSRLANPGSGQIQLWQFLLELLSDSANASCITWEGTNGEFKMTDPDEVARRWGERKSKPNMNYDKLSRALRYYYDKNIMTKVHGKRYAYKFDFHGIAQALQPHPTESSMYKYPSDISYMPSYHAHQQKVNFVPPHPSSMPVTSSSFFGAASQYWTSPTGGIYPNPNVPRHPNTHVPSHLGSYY
# Procedure, shortened: (§1)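 Pools of DNA-barcoded human transcription factors, expressed in yeast as GST fusions on glutathione beads and combined with a tag-only sample, were incubated with 200 nmole of a 16-mer random double-stranded DNA library. Incubation took 30 min at room temperature in Tris/NaCl/DTT/glycerol buffer and was followed by washing, 0.1% formaldehyde crosslinking, proximity ligation (BsaI/T4 ligase, 1 h, 37 °C), PCR amplification and sequencing on an Illumina NextSeq500. Binding signal is the ratio of a hexamer's read frequency for a factor to its frequency for the tag-only sample.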
# ELK1 = molecular target: T2, ELK1 (Homo sapiens, UniProt P19419 1-428); details: protein: recombinant; tags: N-terminal GST; dsDNA, one strand shown
# T2 sequence: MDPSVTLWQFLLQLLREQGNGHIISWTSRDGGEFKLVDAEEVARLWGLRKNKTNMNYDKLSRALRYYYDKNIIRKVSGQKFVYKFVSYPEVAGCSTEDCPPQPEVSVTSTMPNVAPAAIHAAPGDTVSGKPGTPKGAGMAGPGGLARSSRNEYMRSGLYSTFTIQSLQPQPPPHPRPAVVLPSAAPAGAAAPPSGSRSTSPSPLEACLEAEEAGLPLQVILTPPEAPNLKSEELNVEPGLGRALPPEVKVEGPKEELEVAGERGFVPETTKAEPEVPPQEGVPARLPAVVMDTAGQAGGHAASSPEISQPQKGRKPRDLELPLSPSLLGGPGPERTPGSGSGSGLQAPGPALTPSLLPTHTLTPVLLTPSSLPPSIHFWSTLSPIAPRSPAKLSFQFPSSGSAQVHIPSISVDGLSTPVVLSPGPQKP
# Procedure, shortened: as §1
# GABPA = molecular target: T3, GABPA (Homo sapiens, UniProt Q06546 1-454); details: protein: recombinant; tags: N-terminal GST; dsDNA, one strand shown
# T3 sequence: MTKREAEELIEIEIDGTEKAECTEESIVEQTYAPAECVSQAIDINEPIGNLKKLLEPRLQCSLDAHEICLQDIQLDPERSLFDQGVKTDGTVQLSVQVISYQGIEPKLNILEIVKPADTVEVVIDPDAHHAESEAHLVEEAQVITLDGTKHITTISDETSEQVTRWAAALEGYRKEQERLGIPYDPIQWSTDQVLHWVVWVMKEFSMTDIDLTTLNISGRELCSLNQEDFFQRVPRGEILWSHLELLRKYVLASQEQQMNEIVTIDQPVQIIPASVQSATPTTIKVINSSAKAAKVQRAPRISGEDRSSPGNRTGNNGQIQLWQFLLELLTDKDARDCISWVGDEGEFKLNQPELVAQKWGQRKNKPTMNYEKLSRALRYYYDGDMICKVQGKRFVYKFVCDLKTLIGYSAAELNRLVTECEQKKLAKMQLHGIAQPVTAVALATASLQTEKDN
# Procedure, shortened: as §1
# ERG = molecular target: T4, ERG (Homo sapiens, UniProt P11308 1-479); details: protein: recombinant; tags: N-terminal GST; dsDNA, one strand shown
# T4 sequence: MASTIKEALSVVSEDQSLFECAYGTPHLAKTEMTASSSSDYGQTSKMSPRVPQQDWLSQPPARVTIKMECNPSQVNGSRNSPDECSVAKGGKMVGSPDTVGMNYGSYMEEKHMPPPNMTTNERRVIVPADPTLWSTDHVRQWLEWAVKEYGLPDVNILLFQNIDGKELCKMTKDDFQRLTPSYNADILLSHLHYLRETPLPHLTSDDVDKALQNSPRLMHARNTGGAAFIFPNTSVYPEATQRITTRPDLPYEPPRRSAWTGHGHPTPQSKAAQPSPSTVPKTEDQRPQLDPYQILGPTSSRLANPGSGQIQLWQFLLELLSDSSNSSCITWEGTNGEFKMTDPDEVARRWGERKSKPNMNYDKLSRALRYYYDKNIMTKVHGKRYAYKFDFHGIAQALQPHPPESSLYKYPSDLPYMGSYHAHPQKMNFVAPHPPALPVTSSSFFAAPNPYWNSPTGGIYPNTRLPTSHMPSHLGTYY
# Procedure, shortened: as §1
# ELF1 = ELF1 (Homo sapiens, UniProt P32519 1-619); details: protein: recombinant; tags: N-terminal GST; dsDNA, one strand shown
# Chain of ELF1 (P32519 whole entry): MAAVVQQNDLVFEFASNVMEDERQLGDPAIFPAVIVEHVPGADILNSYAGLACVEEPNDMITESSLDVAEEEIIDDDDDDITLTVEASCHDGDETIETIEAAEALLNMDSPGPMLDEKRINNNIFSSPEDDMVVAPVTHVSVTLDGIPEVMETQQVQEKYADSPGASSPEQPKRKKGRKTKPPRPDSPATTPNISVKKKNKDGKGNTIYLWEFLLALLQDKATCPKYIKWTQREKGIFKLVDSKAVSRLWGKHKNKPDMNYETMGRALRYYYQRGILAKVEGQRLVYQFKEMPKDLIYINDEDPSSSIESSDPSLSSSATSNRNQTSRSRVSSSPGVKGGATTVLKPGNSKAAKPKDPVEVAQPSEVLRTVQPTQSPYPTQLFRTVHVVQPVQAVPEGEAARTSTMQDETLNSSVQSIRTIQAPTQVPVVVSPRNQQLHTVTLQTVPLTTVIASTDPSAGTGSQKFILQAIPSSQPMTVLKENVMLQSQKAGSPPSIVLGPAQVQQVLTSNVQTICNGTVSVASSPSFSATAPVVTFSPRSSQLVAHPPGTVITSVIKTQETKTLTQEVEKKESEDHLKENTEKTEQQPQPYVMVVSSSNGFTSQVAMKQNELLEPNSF
# Procedure, shortened: as §1
# EHF = molecular target: T5, EHF (Homo sapiens, UniProt Q9NZC4 1-300); details: protein: recombinant; tags: N-terminal GST; dsDNA, one strand shown
# T5 sequence: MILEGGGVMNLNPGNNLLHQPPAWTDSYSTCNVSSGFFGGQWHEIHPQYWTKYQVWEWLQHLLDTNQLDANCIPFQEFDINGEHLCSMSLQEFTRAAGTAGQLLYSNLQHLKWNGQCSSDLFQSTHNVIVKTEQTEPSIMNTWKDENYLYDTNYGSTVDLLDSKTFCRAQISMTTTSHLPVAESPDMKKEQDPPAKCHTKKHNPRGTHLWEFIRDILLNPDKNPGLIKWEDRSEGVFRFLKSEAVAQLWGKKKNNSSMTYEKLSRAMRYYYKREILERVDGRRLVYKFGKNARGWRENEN
# Procedure, shortened: as §1
# SPI1 = SPI1 (Homo sapiens, UniProt P17947 1-270); details: protein: recombinant; tags: N-terminal GST; dsDNA, one strand shown
# Procedure, shortened: as §1
# SPIB = SPIB (Homo sapiens, UniProt Q01892 1-262); details: protein: recombinant; tags: N-terminal GST; dsDNA, one strand shown
# Chain of SPIB (Q01892 whole entry): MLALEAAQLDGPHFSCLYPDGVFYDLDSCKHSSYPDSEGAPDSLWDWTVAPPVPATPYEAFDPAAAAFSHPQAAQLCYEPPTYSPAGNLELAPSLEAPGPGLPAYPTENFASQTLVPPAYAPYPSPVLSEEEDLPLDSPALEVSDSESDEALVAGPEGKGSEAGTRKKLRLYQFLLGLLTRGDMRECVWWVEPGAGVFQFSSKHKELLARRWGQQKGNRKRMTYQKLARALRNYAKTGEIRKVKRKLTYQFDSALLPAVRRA
# Procedure, shortened: as §1
# ELK3 = molecular target: T6, ELK3 (Homo sapiens, UniProt P41970 1-407); details: protein: recombinant; tags: N-terminal GST; dsDNA, one strand shown
# T6 sequence: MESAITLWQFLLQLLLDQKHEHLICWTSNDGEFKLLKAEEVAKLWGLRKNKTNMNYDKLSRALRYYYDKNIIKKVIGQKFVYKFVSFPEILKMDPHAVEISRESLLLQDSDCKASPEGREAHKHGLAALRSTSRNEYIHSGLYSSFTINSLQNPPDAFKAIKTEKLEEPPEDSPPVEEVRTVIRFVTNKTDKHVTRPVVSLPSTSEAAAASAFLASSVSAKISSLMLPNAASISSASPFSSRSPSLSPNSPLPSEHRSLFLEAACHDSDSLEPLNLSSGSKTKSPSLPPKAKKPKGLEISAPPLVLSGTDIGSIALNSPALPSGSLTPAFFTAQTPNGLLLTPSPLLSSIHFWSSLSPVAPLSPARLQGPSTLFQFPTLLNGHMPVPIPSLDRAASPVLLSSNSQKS
# Procedure, shortened: as §1
# FEV = molecular target: T7, FEV (Homo sapiens, UniProt Q99581 1-238); details: protein: recombinant; tags: N-terminal GST; dsDNA, one strand shown
# T7 sequence: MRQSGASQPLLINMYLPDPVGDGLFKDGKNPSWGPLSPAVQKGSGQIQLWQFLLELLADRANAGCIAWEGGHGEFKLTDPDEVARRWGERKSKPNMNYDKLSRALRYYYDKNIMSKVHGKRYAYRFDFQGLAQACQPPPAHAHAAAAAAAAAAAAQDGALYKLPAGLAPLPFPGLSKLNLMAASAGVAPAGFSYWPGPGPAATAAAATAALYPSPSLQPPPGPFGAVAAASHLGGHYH
# Procedure, shortened: as §1
# ETV5 = ETV5 (Homo sapiens, UniProt P41161 1-510); details: protein: recombinant; tags: N-terminal GST; dsDNA, one strand shown
# Chain of ETV5 (P41161 whole entry): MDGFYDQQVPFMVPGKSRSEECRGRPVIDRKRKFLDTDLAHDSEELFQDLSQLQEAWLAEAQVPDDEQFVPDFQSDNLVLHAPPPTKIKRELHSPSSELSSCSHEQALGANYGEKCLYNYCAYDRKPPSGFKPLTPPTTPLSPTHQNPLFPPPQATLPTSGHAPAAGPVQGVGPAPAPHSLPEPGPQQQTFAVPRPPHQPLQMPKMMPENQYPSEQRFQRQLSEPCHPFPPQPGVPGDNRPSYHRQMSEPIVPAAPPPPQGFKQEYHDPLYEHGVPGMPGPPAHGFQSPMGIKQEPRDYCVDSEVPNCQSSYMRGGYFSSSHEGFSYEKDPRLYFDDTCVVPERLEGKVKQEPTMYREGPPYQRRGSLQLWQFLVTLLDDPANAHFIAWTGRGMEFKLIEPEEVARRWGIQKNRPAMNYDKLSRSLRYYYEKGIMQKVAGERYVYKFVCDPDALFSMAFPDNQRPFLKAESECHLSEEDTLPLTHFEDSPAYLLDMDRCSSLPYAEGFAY
# Procedure, shortened: as §1
# HSF1 = HSF1 (Homo sapiens, UniProt Q00613 1-529); details: protein: recombinant; tags: N-terminal GST; chain copies: 3; dsDNA, one strand shown
# Chain of HSF1 (Q00613 whole entry): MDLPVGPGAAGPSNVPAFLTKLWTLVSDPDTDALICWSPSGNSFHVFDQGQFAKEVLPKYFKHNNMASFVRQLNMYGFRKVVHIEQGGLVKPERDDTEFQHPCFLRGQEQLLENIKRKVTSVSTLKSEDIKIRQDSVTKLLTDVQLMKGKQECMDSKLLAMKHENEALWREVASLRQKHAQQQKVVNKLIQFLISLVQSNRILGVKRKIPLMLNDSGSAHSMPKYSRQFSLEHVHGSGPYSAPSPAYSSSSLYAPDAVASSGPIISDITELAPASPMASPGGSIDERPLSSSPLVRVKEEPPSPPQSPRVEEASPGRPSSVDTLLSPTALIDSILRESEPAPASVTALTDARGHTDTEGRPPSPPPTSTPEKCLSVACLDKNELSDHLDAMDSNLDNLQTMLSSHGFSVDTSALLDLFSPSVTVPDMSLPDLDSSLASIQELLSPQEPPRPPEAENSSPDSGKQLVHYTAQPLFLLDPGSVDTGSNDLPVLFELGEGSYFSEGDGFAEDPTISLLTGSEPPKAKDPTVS
# Procedure, shortened: as §1
# SPIC = molecular target: T8, SPIC (Homo sapiens, UniProt Q8N5J4 1-248); details: protein: recombinant; tags: N-terminal GST; dsDNA, one strand shown
# T8 sequence: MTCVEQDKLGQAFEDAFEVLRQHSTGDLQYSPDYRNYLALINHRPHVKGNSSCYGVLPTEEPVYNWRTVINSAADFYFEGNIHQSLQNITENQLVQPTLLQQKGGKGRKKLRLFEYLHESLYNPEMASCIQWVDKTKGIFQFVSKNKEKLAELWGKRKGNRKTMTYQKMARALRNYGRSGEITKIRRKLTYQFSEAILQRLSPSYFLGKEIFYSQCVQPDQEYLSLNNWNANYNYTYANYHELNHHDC
# Procedure, shortened: as §1
# ELF4 = ELF4 (Homo sapiens, UniProt Q99607 1-663); details: protein: recombinant; tags: N-terminal GST; dsDNA, one strand shown
# Chain of ELF4 (Q99607 whole entry): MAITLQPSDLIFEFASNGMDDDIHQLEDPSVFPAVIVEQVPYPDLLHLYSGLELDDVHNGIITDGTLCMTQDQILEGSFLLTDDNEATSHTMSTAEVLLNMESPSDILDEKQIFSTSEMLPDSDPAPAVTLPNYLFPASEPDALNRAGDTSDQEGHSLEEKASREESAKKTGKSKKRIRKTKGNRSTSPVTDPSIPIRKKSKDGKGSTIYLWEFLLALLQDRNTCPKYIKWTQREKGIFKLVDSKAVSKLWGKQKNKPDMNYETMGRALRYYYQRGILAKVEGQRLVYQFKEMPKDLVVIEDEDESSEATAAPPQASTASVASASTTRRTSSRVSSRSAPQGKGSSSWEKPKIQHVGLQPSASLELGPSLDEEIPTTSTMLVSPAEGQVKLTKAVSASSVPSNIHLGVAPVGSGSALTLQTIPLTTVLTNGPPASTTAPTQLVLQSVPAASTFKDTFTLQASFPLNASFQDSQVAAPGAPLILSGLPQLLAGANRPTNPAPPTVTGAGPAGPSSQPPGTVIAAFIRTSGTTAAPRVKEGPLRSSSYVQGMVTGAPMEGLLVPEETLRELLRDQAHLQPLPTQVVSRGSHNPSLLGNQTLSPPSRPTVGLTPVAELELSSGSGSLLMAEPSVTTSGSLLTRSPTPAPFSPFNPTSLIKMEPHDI
# Procedure, shortened: as §1
# ELK4 = molecular target: T9, ELK4 (Homo sapiens, UniProt P28324-2 1-405); details: protein: recombinant; tags: N-terminal GST; dsDNA, one strand shown
# T9 sequence: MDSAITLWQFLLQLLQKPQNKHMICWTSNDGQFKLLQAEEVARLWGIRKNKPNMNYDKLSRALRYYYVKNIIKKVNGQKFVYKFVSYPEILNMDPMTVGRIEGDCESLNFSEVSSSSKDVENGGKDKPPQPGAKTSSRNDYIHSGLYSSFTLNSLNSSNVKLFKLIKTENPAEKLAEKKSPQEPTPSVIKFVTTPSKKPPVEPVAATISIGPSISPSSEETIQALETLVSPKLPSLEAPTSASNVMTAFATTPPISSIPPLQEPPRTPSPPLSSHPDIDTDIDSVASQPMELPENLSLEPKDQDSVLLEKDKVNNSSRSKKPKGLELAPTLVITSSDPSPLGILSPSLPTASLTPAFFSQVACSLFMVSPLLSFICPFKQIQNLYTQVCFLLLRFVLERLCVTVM
# Procedure, shortened: as §1
# ETV2 = molecular target: T10, ETV2 (Homo sapiens, UniProt O00321 1-342); details: protein: recombinant; tags: N-terminal GST; dsDNA, one strand shown
# T10 sequence: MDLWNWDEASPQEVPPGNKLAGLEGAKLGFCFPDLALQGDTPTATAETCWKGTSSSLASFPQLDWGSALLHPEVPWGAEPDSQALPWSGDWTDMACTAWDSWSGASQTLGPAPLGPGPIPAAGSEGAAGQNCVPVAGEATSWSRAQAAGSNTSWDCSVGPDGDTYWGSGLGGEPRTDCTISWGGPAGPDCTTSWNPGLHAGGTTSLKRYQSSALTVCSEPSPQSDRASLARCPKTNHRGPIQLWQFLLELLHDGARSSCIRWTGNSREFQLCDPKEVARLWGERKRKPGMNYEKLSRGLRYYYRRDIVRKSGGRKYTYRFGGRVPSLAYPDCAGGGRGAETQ
# Procedure, shortened: as §1
# ELF3 = molecular target: T11, ELF3 (Homo sapiens, UniProt P78545 1-371); details: protein: recombinant; tags: N-terminal GST; dsDNA, one strand shown
# T11 sequence: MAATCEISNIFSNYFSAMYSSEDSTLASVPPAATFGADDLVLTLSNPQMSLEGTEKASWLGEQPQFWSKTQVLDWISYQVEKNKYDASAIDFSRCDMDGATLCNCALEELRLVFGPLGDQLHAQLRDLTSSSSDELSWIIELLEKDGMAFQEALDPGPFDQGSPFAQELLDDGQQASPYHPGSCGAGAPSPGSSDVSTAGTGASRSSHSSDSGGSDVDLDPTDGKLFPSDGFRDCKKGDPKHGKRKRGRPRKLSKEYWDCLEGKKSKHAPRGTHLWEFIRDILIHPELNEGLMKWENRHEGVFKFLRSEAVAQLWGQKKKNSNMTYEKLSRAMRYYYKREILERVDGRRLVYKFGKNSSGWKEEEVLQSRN
# Procedure, shortened: as §1
# CRX = CRX (Homo sapiens, UniProt O43186 1-299); details: protein: recombinant; tags: N-terminal GST; dsDNA, one strand shown
# Chain of CRX (O43186 whole entry): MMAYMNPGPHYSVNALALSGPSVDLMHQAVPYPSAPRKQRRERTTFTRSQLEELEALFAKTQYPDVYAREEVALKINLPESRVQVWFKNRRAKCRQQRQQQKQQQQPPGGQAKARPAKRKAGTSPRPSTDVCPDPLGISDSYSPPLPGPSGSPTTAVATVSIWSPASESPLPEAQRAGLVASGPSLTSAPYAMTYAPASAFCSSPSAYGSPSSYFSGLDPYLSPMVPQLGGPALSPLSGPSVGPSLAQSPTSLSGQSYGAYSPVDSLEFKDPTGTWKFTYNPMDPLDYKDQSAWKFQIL
# Procedure, shortened: as §1
# ETV1 = ETV1 (Homo sapiens, UniProt P50549 1-477); details: protein: recombinant; tags: N-terminal GST; dsDNA, one strand shown
# Chain of ETV1 (P50549 whole entry): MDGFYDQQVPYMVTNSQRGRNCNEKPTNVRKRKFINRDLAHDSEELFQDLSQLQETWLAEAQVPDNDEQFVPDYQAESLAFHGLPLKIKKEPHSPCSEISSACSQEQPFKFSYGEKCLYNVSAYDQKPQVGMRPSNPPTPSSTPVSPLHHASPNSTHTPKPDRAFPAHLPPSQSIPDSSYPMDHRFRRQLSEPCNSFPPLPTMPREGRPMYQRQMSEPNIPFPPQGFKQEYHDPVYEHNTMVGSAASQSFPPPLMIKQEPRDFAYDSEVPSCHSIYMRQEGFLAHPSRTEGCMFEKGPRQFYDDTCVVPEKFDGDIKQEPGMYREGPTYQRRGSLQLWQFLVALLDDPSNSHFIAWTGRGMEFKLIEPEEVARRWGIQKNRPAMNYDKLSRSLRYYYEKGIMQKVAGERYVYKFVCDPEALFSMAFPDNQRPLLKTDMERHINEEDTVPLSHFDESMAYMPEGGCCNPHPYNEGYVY
# Procedure, shortened: as §1
sequence,measurement,setting,value
CCTCCA,binding signal,FLI1,"1.37 fold enrichment (6-mer frequency, TF over GST control)"
same,binding signal,ELK1,"1.5 fold enrichment (6-mer frequency, TF over GST control)"
same,binding signal,GABPA,"1.23 fold enrichment (6-mer frequency, TF over GST control)"
same,binding signal,ERG,"1.38 fold enrichment (6-mer frequency, TF over GST control)"
same,binding signal,ELF1,"1.37 fold enrichment (6-mer frequency, TF over GST control)"
same,binding signal,EHF,"1.33 fold enrichment (6-mer frequency, TF over GST control)"
same,binding signal,SPI1,"1.28 fold enrichment (6-mer frequency, TF over GST control)"
same,binding signal,SPIB,"1.3 fold enrichment (6-mer frequency, TF over GST control)"
same,binding signal,ELK3,"1.37 fold enrichment (6-mer frequency, TF over GST control)"
same,binding signal,FEV,"1.31 fold enrichment (6-mer frequency, TF over GST control)"
same,binding signal,ETV5,"1.34 fold enrichment (6-mer frequency, TF over GST control)"
same,binding signal,HSF1,"1.29 fold enrichment (6-mer frequency, TF over GST control)"
same,binding signal,SPIC,"1.34 fold enrichment (6-mer frequency, TF over GST control)"
same,binding signal,ELF4,"1.38 fold enrichment (6-mer frequency, TF over GST control)"
same,binding signal,ELK4,"1.47 fold enrichment (6-mer frequency, TF over GST control)"
same,binding signal,ETV2,"1.43 fold enrichment (6-mer frequency, TF over GST control)"
same,binding signal,ELF3,"1.02 fold enrichment (6-mer frequency, TF over GST control)"
same,binding signal,CRX,"1.12 fold enrichment (6-mer frequency, TF over GST control)"
same,binding signal,ETV1,"1.36 fold enrichment (6-mer frequency, TF over GST control)"
